# Test results published in PubChem BioAssay AID1645838 (ICCB-Longwood Screening Facility, Harvard Medical School, 2021).
# “And” between values parts separate entries of the source, which are not always exact repeats. Equal values may be shown once. Screen size: about 2,000 compounds; about 100 (5%) were called active. The sample holds actives, similar compounds and a random draw of the others, so the mix is not that of the screen. No stated cut-off is given here; in the data, active means z-score above about 2; inactive means the rest. A structure can be active in one record and inactive in another.
# Assay: modulators of mitochondrial supercomplex assembly, cell-based, luminescence, Hoechst nuclei count (AID 1645838);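 further: control cybrid cells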;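 on z-score: higher means more mitochondrial supercomplex formation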
# Conditions: Cells, luminescence/Hoechst cell count ratio, supercomplex reporter; for z-score: stronger effect = higher value; for cell count: measured here: cell number, Hoechst nuclei count
# [1] = library stock concentration (final well concentration not given) 80 uM
# [2] = library stock concentration (final well concentration not given) 400 uM
# [3] = library stock concentration (final well concentration not given) 2 mM
# [4] = library stock concentration (final well concentration not given) 10 mM
# [5] = library stock concentration (final well concentration not given) 46 uM
# [6] = library stock concentration (final well concentration not given) 278 uM
# [7] = library stock concentration (final well concentration not given) 1.67 mM
structure (smiles),measurement,setting,value
CC1(C)OC2CO[C@@]3(COS(N)(=O)=O)OC(C)(C)OC3C2O1 (stereo partly drawn),z-score,[1],0.166 (inactive)
same,z-score,[2],0.0797 (inactive)
same,z-score,[3],0.165 (inactive)
same,z-score,[4],-0.169 (inactive)
same,cell count,[1],6240
same,cell count,[2],6200
same,cell count,[3],5750
same,cell count,[4],5940
CCCCCCCCCCCCCCCCC(=O)NCCO,z-score,,0.812 (inactive)
same,cell count,,5880
CC(N)c1ccc(C(=O)Nc2ccnc3[nH]ccc23)cc1 (stereo not drawn),z-score,[1],0.0935 (inactive)
same,z-score,[2],-0.0384 (inactive)
same,z-score,[3],-0.229 (inactive)
same,z-score,[4],0.129 (inactive)
same,cell count,[1],5400
same,cell count,[2],5420
same,cell count,[3],5670
same,cell count,[4],3470
O=C(Cc1cccc(OC(F)(F)F)c1)Nc1ccc(CCCCc2nnc(NC(=O)Cc3ccccn3)s2)nn1,z-score,[5],1.3 (inactive)
same,z-score,[6],3.8 (active)
same,z-score,[7],4.04 (active)
same,z-score,[4],4.54 (active)
same,cell count,[5],5940
same,cell count,[6],4200
same,cell count,[7],4190
same,cell count,[4],3940
NC(=O)c1cnc(NC2CCCCC2N)nc1Nc1cccc(-n2nccn2)c1 (stereo not drawn),z-score,[1],-0.155 (inactive)
same,z-score,[2],-0.103 (inactive)
same,z-score,[3],0.129 (inactive)
same,z-score,[4],0.743 (inactive)
same,cell count,[1],5260
same,cell count,[2],4840
same,cell count,[3],5390
same,cell count,[4],3000
CCCC[C@H](C)C[C@H](O)/C=C/[C@H]1[C@H](O)CC(=O)[C@@H]1CCCCC(CC(=O)O)OC (stereo partly drawn),z-score,,-0.235 (inactive)
same,cell count,,5180
CC(C)OC(=O)N1CCC(Oc2ncnc3c2cnn3-c2ccc(S(C)(=O)=O)cc2F)CC1,z-score,[5],-0.707 (inactive)
same,z-score,[6],-0.537 (inactive)
same,z-score,[7],-0.462 (inactive)
same,z-score,[4],-0.531 (inactive)
same,cell count,[5],7670
same,cell count,[6],7400
same,cell count,[7],7330
same,cell count,[4],7200
CCCCC/C=C\C/C=C\CCCCCCCC(=O)O[C@H](COC(=O)CCCCCCCCCCCCCCC)COP(=O)(O)OCCN,z-score,,-0.42 (inactive)
same,cell count,,5090
CC(C)(C)OC(=O)Nc1ccc(-c2cc(C(=O)NCCCCCCC(=O)NO)no2)cc1,z-score,,4.81 (active)
same,cell count,,3910
CC(C)(C)CC1NC(C(=O)NC2CCC(O)CC2)C(c2cccc(Cl)c2F)[C@]12C(=O)Nc1cc(Cl)ccc12 (stereo partly drawn),z-score,[5],-0.637 (inactive)
same,z-score,[6],-0.742 (inactive)
same,z-score,[7],-0.98 (inactive)
same,z-score,[4],-1.86 (inactive)
same,cell count,[5],7790
same,cell count,[6],7430
same,cell count,[7],8360
same,cell count,[4],7510
CC(C)(C)C(O)C=Cc1ccc2c(c1)OCO2 (stereo not drawn),z-score,[1],0.0878 (inactive)
same,z-score,[2],0.509 (inactive)
same,z-score,[3],0.124 (inactive)
same,z-score,[4],0.138 (inactive)
same,cell count,[1],5100
same,cell count,[2],4800
same,cell count,[3],5050
same,cell count,[4],5260
CN1CCN(CCOc2cc(OC3CCOCC3)c3c(Nc4c(Cl)ccc5c4OCO5)ncnc3c2)CC1,outcome,library stock 10 mM,inactive; censored for cell count
same,z-score,[1],0.0594 (inactive) and -0.195 (inactive)
same,z-score,[2],0.376 (inactive) and 0.19 (inactive)
same,z-score,[3],1.62 (inactive) and 2.74 (active)
same,cell count,[1],4300 and 6110
same,cell count,[2],4050 and 5610
same,cell count,[3],3190 and 3140
O=C1C(c2ccccc2)N(c2ccc(Br)cc2)C(=O)N1c1ccc(Br)cc1 (stereo not drawn),z-score,,-0.397 (inactive)
same,cell count,,4960
CC#CCC(C)C(O)C=CC1C(O)C[C@@H]2CC(=CCCCC(=O)O)C[C@@H]12 (stereo partly drawn),z-score,[1],-0.0626 (inactive)
same,z-score,[2],-0.295 (inactive)
same,z-score,[3],0.193 (inactive)
same,z-score,[4],0.43 (inactive)
same,cell count,[1],5530
same,cell count,[2],5750
same,cell count,[3],5230
same,cell count,[4],4650
COc1cccc(-c2cn(-c3ccc(CCN4CCC(O)CC4)cc3)c3ncnc(N)c23)c1,z-score,[5],-0.0662 (inactive)
same,z-score,[6],-0.203 (inactive)
same,z-score,[7],0.503 (inactive)
same,z-score,[4],6.01 (active)
same,cell count,[5],6890
same,cell count,[6],6710
same,cell count,[7],6410
same,cell count,[4],2860
Nc1ncnc2c1c(-c1ccc(Oc3ccccc3)cc1)cn2C1CCCC1,z-score,[1],0.00446 (inactive)
same,z-score,[2],0.328 (inactive)
same,z-score,[3],0.396 (inactive)
same,z-score,[4],0.246 (inactive)
same,cell count,[1],4810
same,cell count,[2],4230
same,cell count,[3],4080
same,cell count,[4],3660
Cn1cc(-c2ccc3c(c2)CCN3C(=O)Cc2cccc(C(F)(F)F)c2)c2c(N)ncnc21,z-score,[5],-0.404 (inactive)
same,z-score,[6],-0.312 (inactive)
same,z-score,[7],-0.398 (inactive)
same,z-score,[4],0.717 (inactive)
same,cell count,[5],6450
same,cell count,[6],6260
same,cell count,[7],6230
same,cell count,[4],4040
CCCCCC(O)CCC1C(O)C[C@H]2Cc3c(cccc3OCC(=O)O)C[C@@H]12 (stereo partly drawn),z-score,[1],-0.232 (inactive)
same,z-score,[2],-0.452 (inactive)
same,z-score,[3],-0.204 (inactive)
same,z-score,[4],-0.825 (inactive)
same,cell count,[1],6220
same,cell count,[2],5860
same,cell count,[3],5910
same,cell count,[4],6040
CCCCC/C=C\C/C=C\CCCCCCCC(=O)OCC(COC(=O)CCCCCCCCCCCCCCC)OC(=O)CCCCCCC/C=C\CCCCCCCC (stereo not drawn),z-score,,0.273 (inactive)
same,cell count,,5490
CCCC(=O)Nc1nc(-c2ccccc2)cc(-c2ccccc2)n1,z-score,[1],-0.0977 (inactive)
same,z-score,[2],0.0694 (inactive)
same,z-score,[3],-0.49 (inactive)
same,z-score,[4],-0.335 (inactive)
same,cell count,[1],5390
same,cell count,[2],5300
same,cell count,[3],4980
same,cell count,[4],5140
O=C(Nc1nnc(-c2ccco2)o1)c1cc(-c2ccccc2)nc2ccccc12,z-score,[5],0.451 (inactive)
same,z-score,[6],0.815 (inactive)
same,z-score,[7],0.151 (inactive)
same,z-score,[4],2.24 (active)
same,cell count,[5],6600
same,cell count,[6],6010
same,cell count,[7],6640
same,cell count,[4],4920
COC(=O)C(NC(=O)c1cc(-c2ccccc2)nc2ccccc12)c1ccccc1 (stereo not drawn),z-score,[5],-0.299 (inactive)
same,z-score,[6],-0.209 (inactive)
same,z-score,[7],-0.176 (inactive)
same,z-score,[4],-0.0618 (inactive)
same,cell count,[5],6610
same,cell count,[6],6570
same,cell count,[7],6890
same,cell count,[4],6540
CCCC/C=C/C=C/C=C\CCCCCCCC(=O)OC,z-score,,0.121 (inactive)
same,cell count,,4950
O=C(O)CCC/C=C\C[C@@H]1C(=O)C[C@@H](O)[C@@H]1/C=C/[C@@H](O)CCc1ccccc1,z-score,,0.113 (inactive)
same,cell count,,5100
O=C1C(Cc2ccc(O)cc2)N2C(=O)CCN(C(=O)NCc3ccccc3)C2CN1Cc1cccc2ccccc12 (stereo not drawn),z-score,[5],-0.329 (inactive)
same,z-score,[6],-0.452 (inactive)
same,z-score,[7],-1.5 (inactive)
same,z-score,[4],-0.675 (inactive)
same,cell count,[5],7210
same,cell count,[6],7220
same,cell count,[7],7090
same,cell count,[4],4220
CN(C)CCC1(c2ccc(Cl)cc2)Cc2ccccc2C(=O)O1 (stereo not drawn),z-score,[5],-0.548 (inactive)
same,z-score,[6],-0.51 (inactive)
same,z-score,[7],-0.496 (inactive)
same,z-score,[4],0.011 (inactive)
same,cell count,[5],6980
same,cell count,[6],6360
same,cell count,[7],6480
same,cell count,[4],6170
C=C(C)[C@@H]1CCC(C)=C[C@H]1c1c(O)cc(C)cc1O,z-score,,-0.799 (inactive)
same,cell count,,5690
Nc1nc2c([nH]c(=O)n2[C@@H]2O[C@H](CO)[C@@H](O)[C@H]2O)c(=O)[nH]1,z-score,,-0.949 (inactive)
same,cell count,,5870
NC(=O)c1cccc(-c2cccc(OC(=O)NC3CCCCC3)c2)c1,z-score,,-0.595 (inactive)
same,cell count,,5600
COc1cccc(-c2ccc(NC(=O)C3=C(C(=O)O)CCC3)c(F)c2)c1,z-score,[5],0.0997 (inactive)
same,z-score,[6],0.11 (inactive)
same,z-score,[7],-0.285 (inactive)
same,z-score,[4],7.02 (active)
same,cell count,[5],6810
same,cell count,[6],6860
same,cell count,[7],6660
same,cell count,[4],3760
COc1cc(NC(=O)c2ccc(-c3ccc(Cl)cc3)o2)cc(OC)c1,z-score,[5],-0.316 (inactive)
same,z-score,[6],0.0249 (inactive)
same,z-score,[7],-0.417 (inactive)
same,z-score,[4],-1 (inactive)
same,cell count,[5],6650
same,cell count,[6],6230
same,cell count,[7],6670
same,cell count,[4],6710
C[C@@H](O)CCC[C@H](O)/C=C/C1=C(C/C=C\CCCC(=O)O)C(=O)CC1,z-score,,-0.229 (inactive)
same,cell count,,5100
c1ccc(Cc2ccncc2)cc1,z-score,[1],-0.46 (inactive)
same,z-score,[2],-0.111 (inactive)
same,z-score,[3],-0.201 (inactive)
same,z-score,[4],-0.169 (inactive)
same,cell count,[1],5970
same,cell count,[2],5030
same,cell count,[3],5260
same,cell count,[4],5220
CC/C=C\C/C=C\C/C=C\CCCCCCCC(=O)O,z-score,,-0.381 (inactive)
same,cell count,,5900
CCCCCCCCCCCC(=O)CC(=O)N[C@H]1CCOC1=O,z-score,,-0.866 (inactive)
same,cell count,,5800
CCCCC[C@H](O)/C=C/[C@H]1CC[C@@H](O)[C@@H]1CCCCCCC(=O)O,z-score,,0.234 (inactive)
same,cell count,,5240
CC1COCCN1c1cc(C2(S(C)(=O)=O)CC2)nc(-c2cccc3[nH]ccc23)n1 (stereo not drawn),outcome,library stock 10 mM,inactive; censored for cell count
same,z-score,[1],-0.307 (inactive)
same,z-score,[2],-0.152 (inactive)
same,z-score,[3],2.1 (active)
same,cell count,[1],5900
same,cell count,[2],5550
same,cell count,[3],2180
CCCCC[C@H](O)/C=C/[C@H]1[C@H](O)CC(=O)[C@@H]1CC(=O)CCCCC(=O)O,z-score,,0.036 (inactive)
same,cell count,,5230
CN(C)C1CCc2[nH]c3ccc(NC(=O)c4ccc(F)cc4)cc3c2C1 (stereo not drawn),z-score,[5],-0.478 (inactive)
same,z-score,[6],-0.381 (inactive)
same,z-score,[7],-0.318 (inactive)
same,z-score,[4],-0.368 (inactive)
same,cell count,[5],6480
same,cell count,[6],6070
same,cell count,[7],6670
same,cell count,[4],6110
CCCCC[C@H](O)/C=C/[C@H]1C2COC(C2)[C@@H]1C/C=C/CCCC(=O)O (stereo partly drawn),z-score,,-0.6 (inactive)
same,cell count,,5320
Cc1cc(Nc2cc(N3CCN(C)CC3)nc(Sc3ccc(NC(=O)C4CC4)cc3)n2)n[nH]1,outcome,library stock 80 µM,inactive; censored for cell count
same,outcome,library stock 400 µM,inactive; censored for cell count
same,outcome,library stock 2 mM,inactive; censored for cell count
same,outcome,library stock 10 mM,inactive; censored for cell count
same,z-score,[1],5.13 (active)
same,cell count,[1],1630
CCCCC(C)(C)[C@H](O)/C=C/[C@H]1C=CC(=O)[C@@H]1CCCCCCC(=O)O,z-score,,0.218 (inactive)
same,cell count,,4930
CCCCC[C@@H](O)/C=C/[C@H]1[C@H](O)CC(=O)[C@@H]1C/C=C\CCCC(=O)O,z-score,,-0.0831 (inactive)
same,cell count,,5100
CCCCCCCCCCCCCCP(=O)(O)O,z-score,,1.99 (active)
same,cell count,,4360
CCCCCCCCCCCCCCCCCCCCCCCCCCCCCCO,z-score,,-1.19 (inactive)
same,cell count,,5750
CCCCCCCCCCCC(=O)O,z-score,,0.0111 (inactive)
same,cell count,,5210
O=C(O)CCn1nnc2ccccc21,z-score,[5],-0.598 (inactive)
same,z-score,[6],-0.676 (inactive)
same,z-score,[7],-0.406 (inactive)
same,z-score,[4],-0.311 (inactive)
same,cell count,[5],7120
same,cell count,[6],7440
same,cell count,[7],7310
same,cell count,[4],7490
Cn1cncc1[C@@](N)(c1ccc(Cl)cc1)c1ccc2c(c1)c(-c1cccc(Cl)c1)cc(=O)n2C,z-score,[1],0.384 (inactive)
same,z-score,[2],1.69 (inactive)
same,z-score,[3],2.04 (active)
same,z-score,[4],1.89 (inactive)
same,cell count,[1],5540
same,cell count,[2],3990
same,cell count,[3],3590
same,cell count,[4],3700
